Source: PubChem BioAssay
proKLK7 act: activates the human kallikrein-7 zymogen | purified proKLK7, EDANS-DABCYL substrate fluorescence; 100% is mature enzyme control, 0% vehicle | P49862 | hit rate 0.9% among 370,000 | activation, % at 7 µM | AID 652039;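 active means activation above the mean of all tested compounds plus 3 SD, computed per campaign excluding outliers beyond control limits, cut at about 13% in these data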
UHRF1 MBD2 ctr: human UHRF1 methylated DNA binding inhibitors | UHRF1 binding to methylated oligo, TR-FRET | inhibition, % at 4.4 µM | AID 687016 | Q96T88 | hit rate 0.75% among 370,000; in the data active means inhibition above about 21%;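 further: UHRF1 SRA domain binding a hemimethylated CpG hairpin DNA probe; 0% = median of test compound wells and 100% = reference inhibitor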
LEDGF integ inh: blocks HIV-1 LEDGF/p75-dependent DNA integration; hit rate 0.64% among 370,000; inhibition, % at 3.7 µM; TR-FRET IN-LEDGF/p75 DNA integration, Eu/Cy5;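 active means inhibition above the screen-wide mean plus 3 SD, cut at about 13% in these data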;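 further: signal is the Cy5 over europium emission ratio at 671 and 618 nm; 0% = plate median of compound wells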
MBD2 inh: inhibitors of human MBD2 binding to methylated oligonucleotide | inhibition, % at 4.4 µM | hit rate 0.31% among 370,000 | Q9UBB5 | TR-FRET; in the data active means inhibition above about 13%
Target sequence (Q9UBB5 whole entry, looked up): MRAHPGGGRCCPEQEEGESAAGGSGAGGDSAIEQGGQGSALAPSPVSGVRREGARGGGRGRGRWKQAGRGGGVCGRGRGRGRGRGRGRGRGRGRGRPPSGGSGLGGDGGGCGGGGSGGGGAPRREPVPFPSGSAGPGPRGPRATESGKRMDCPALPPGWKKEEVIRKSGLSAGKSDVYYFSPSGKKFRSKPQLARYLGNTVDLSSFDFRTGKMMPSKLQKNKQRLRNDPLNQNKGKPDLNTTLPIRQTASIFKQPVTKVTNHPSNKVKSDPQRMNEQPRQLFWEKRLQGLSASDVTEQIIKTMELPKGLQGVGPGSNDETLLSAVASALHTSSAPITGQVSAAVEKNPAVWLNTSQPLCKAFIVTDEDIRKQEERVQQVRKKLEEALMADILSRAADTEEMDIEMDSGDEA
Neddyl block: inhibitors of human cullin neddylation; hit rate 0.58% among 360,000; P61081+Q13564; TR-FRET cullin neddylation, biochemical; calls only at 25 µM; in the data active means inhibition above about 36%
Rin1-Abl PPI inh: inhibitors of human Rin1-Abl protein interaction. TR-FRET Rin1/Abl binding, biochemical. hit rate 0.4% among 360,000. P00519+Q13671. AID 588664. inhibition, % at 7.35 µM; in the data active means inhibition above about 5%, passing the limit was not always enough
IN multimer act: HIV-1 integrase multimerization activation, counter-screen | shares compounds with LEDGF integ inh | TR-FRET HIV-1 integrase multimerization, biochemical | activation, % at 7.7 µM | hit rate 17% among 2,000 | AID 1053131; in the data active means activation above about 8.9%
TR-FRET interf: TR-FRET optical interference, LEDGF/p75 integration counter-screen | 2,000 tested, under 10 active | inhibition, % at 7.7 µM | shares compounds with LEDGF integ inh | TR-FRET optical interference counterscreen, HIV-1 IN multimerization;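 active means inhibition above the mean over all tested compounds plus 3 SD, which no compound reached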;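 further: 0% = integrase with antibodies and DMSO and 100% = antibodies without integrase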
IN-LEDGF confirm: LEDGF/p75-dependent HIV-1 integration inhibition, confirmation. inhibition, % at 3.7 µM. TR-FRET LEDGF/p75-dependent HIV-1 integration, biochemical. shares compounds with LEDGF integ inh. hit rate 36% among 2,000. AID 1053136; in the data active means inhibition above about 14%
* marks the source's active call; other numbers are inactive results; i = inactive; . = no result given. In the library only some 3.1% were active in any assay of this set; here they are far more common.

SMILES	proKLK7 act	UHRF1 MBD2 ctr	LEDGF integ inh	MBD2 inh	Neddyl block	Rin1-Abl PPI inh	IN multimer act	TR-FRET interf	IN-LEDGF confirm
COc1ccc(Oc2nc(C)cc(C)c2C#N)cc1	0.1	1.3	-0.5	4.9	i	0.7	.	.	.
Cc1cc(=O)c2c(O)c(O)ccc2o1	1.6	10.8	13.8*	-0.1	i	-0.8	9.6*	-34.1	9.2
CCOc1ccccc1-c1cc(C(=O)N/N=C/c2cccnc2)c2ccccc2n1	0.7	-3.6	-2.2	-0.6	i	-3.1	.	.	.
CCc1cc(C(=O)NCC(c2ccc(OC)cc2)N2CCOCC2)sc1C (configuration not stated)	0.2	3.0	-1.0	3.7	i	1.5	.	.	.
O=C(N/N=C/C=C\c1ccco1)c1cccs1	0.5	7.6	14.8*	2.9	i	1.7	8.4	-30.0	20.1*
Cc1cccc(NC2=C/C(=N/S(=O)(=O)c3cccs3)c3ccccc3C2=O)c1	-0.5	0.5	2.2	-5.2	i	-1.2	.	.	.
CCC1CCc2sc(C(=O)NCC(c3ccc(OC)cc3)N3CCOCC3)cc2C1 (configuration not stated)	0.2	14.9	61.6*	-0.1	i	-1.1	-0.4	1.9	0.4
O=C(N1CCCCCC1)N1CCN(C(=O)N2CCOCC2)CC1	-0.6	4.9	30.7*	5.5	i	-1.1	-0.2	0.8	0.0
O=C(O)c1ccc(NC2=C/C(=N/S(=O)(=O)c3ccccc3)c3ccccc3C2=O)cc1	0.6	8.0	49.3*	-10.8	i	2.1	6.5	-23.2	72.5*
CCN1CCC(O)(/C=C/c2ccc(C(C)C)cc2)C(C(=O)/C=C/c2ccc(C(C)C)cc2)C1 (configuration not stated)	-0.5	-0.5	-2.6	-2.4	i	2.3	.	.	.
COc1cc(CNc2ncnc3c2ncn3[C@H]2CN(Cc3cccc(C(F)(F)F)c3)C[C@@H](COC(C)=O)O2)cc(OC)c1OC	-0.8	-0.3	38.1*	-3.9	i	-1.9	1.3	-6.7	-7.8
CS(=O)(=O)Oc1ccc(Br)c2cccnc12	0.3	-1.7	6.5	2.1	i	-0.5	.	.	.
CN(Cc1ccccc1)C(=O)c1nc[nH]c1C(=O)N(C)Cc1ccccc1	-0.3	0.8	16.6*	2.4	i	-2.4	0.4	-2.0	6.7
Cc1nnc(SCC(=O)Nc2ccc(Cl)cn2)n1Cc1ccccc1	-0.5	-1.1	16.2*	-0.7	i	-1.6	0.2	-1.0	0.0
Cc1ccc(CNC(=O)C2CC3Cn4c(nc5cc(C)c(C)cc54)C3N2C)o1 (configuration not stated)	-0.1	3.0	3.7	2.0	i	1.9	.	.	.
CCC(=O)Nc1nnc(C(C)(C)C)s1	-1.0	2.6	-2.1	0.0	i	3.4	.	.	.
O=C(N/N=C/C=C/c1ccco1)/C(=C/c1ccccc1)NC(=O)c1ccccc1	-1.0	-0.9	17.5*	-1.0	i	2.1	7.7	-38.7	29.2*
O=C1CSc2ccccc2N1Cc1ccc(F)cc1	0.0	-2.9	38.4*	-1.3	i	1.2	1.5	-5.2	-5.4
N#Cc1nc(COc2ccccc2Cl)oc1N1CCCC1	-0.5	8.2	18.6*	6.9	i	-0.4	0.8	-4.2	-6.9
O=C(NC1CCCCN(Cc2cccc(Cl)c2)C1=O)c1c(F)cccc1F (configuration not stated)	0.0	-4.6	-4.5	-0.3	.	.	.	.	.
Fc1ccc(CNC(=S)Nc2cccc(Cl)c2)cc1	-0.1	-3.8	15.4*	-1.3	i	1.3	-0.8	4.2	-0.9
O=C(/C=C/c1ccco1)Nc1cccc(C(=O)Nc2ccccc2C(=O)O)c1	-0.1	36.6*	18.5*	12.4	i	-0.7	3.3	-16.5	12.7
Nc1cc2cccnc2cc1Cl	6.6	7.2	17.6*	-3.5	i	4.5	4.6	-16.4	26.8*
Cc1ccccc1C1c2[nH]c3ccccc3c2C[C@H]2C(=O)N(c3ccccc3C(=O)NCCCN3CCOCC3)C(=O)N12 (some centres not stated)	0.7	1.2	2.3	1.9	i	1.9	.	.	.
Cc1cc(C)cc(CC(=O)N2CCC2(C)C(=O)NS(=O)(=O)c2ccccc2)c1 (configuration not stated)	-0.4	0.7	-3.3	5.6	i	-2.6	.	.	.
